Source: PubChem BioAssay (NCI)
This is part of a sample that, as a whole, favours compounds with a hit. Of some 83,000 tested, about 20% had one in any assay.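 Cells were grown in 96-well plates and exposed to the test compound at a single concentration for 48 hours; results are reported as percent growth, with values below 10 considered active.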 A number with no mark means an inactive call. The source made the active and inactive calls.

The compounds below were run on NCI-H23 lung (assay: NCI-60 one-dose screen, 48 h (100 = growth as untreated, 0 = no growth, -100 = all killed)). Settings: 10 µM unless noted.
Protocol: Growth inhibition of the NCI-H23 human Non-Small Cell Lung tumor cell line is measured as a screen for anti-cancer activity. Cells are grown in 96 well plates and exposed to the test compound for 48 hours. Compounds are tested at a single concentration, which is 10^-5 M for most compounds. The reported endpoint is percent growth (GI% or GIPRCNT), where numbers from 0 - 100% represent growth inhibition, and numbers from -100% - 0 represent cell death. For example, a value of 40 represents 60% growth inhibition. A value of 0 means no net growth occurred over the course of the experiment. A value of -40 indicates 40% of cells at the beginning of the experiment died by the end of the experiment. A value of -100 means all cells are dead at the end of the experiment.
NCI-60 Human Tumor Cell Lines Screen was performed using the standard one-dose NCI protocol, which is described in more detail at https://dtp.cancer.gov/discovery_development/nci-60/default.htm.
Compounds with GIPRCNT values below 10 were considered active. Activity score was based on GIPRCNT using the following formula: […]
Score is 0 for GIPRCNT values of 100 or above, 50 for GIPRCNT values of 0, and 100 for GIPRCNT values of -100.
Compound `COc1ccc(/C(C)=C(/c2ccc(OCCCN(C)C)cc2)c2ccc(OC(=O)Cc3ccccc3)cc2)cc1` has a growth of 76.4%. Work on `N#C/C(=C\c1ccc(Br)cc1)n1nnc2ccc(F)cc21` yielded a growth of 16%. Compound `CCN1CC(=O)N(/N=C2\C(=O)Nc3ccccc32)C1=S` has a growth of 91.4%. `CN1CCN(C(=O)OCc2ccc3c(Cl)cc(Cl)c(O)c3n2)CC1` was tested, and the growth was 59.6%. `CCn1c(=S)sc2c(Nc3ccc(F)cc3)nc(-c3cccnc3)nc21` gave a growth of 66.2%. `CCCc1cc(NC)nc(S(=O)(=O)CC)n1` gave a growth of 102%. Work on `CC(=O)N(N=Nc1ccccc1)c1cccc2ccccc12` yielded a growth of 86.9%. `O=c1oc2ccccc2cc1C1=NN=C(SCc2ccccc2)SC1` was tested, and the growth was 94.9%. `Cc1cc2c(O)c(-c3cc(Cl)ccc3Cl)c3sc(=O)oc3c2cc1C` showed a growth of 44.2%. Work on `CC1=Nc2cnc(Nc3ccc(OCCN4CCCCC4)cc3)nc2Nc2ccccc21` yielded a growth of 71.5%. For `O=C(CN1C(=O)CCC1=O)Nc1ncc(Cc2ccc(F)cc2)s1`, the growth was 98.6%. With `COc1ccc(-c2csc(N(C(=O)N3CCN(c4cc5c(cc4F)c(=O)c(C(=O)O)cn5C4CC4)CC3)c3ccccc3)n2)cc1` the growth was 4.28% (active). Work on `Cc1ccc(/C=N/Nc2nc(Nc3ccccc3)nc(-n3nc(C)cc3C)n2)cc1` yielded a growth of 54.8%. For `Clc1ccc(Sc2cnc(-c3ccccc3)o2)cc1`, the growth was 95.5%. For `CCN(CC)CCNC(=O)c1cn2ncnc(Oc3ccc(NC(=O)Nc4ccc(Cl)c(C(F)(F)F)c4)c(F)c3)c2c1C`, the growth was -37.4% (active). `COc1cc(-n2cc(-c3cc(O)c(C/C=C(\C)CCC=C(C)C)c(O)c3)nn2)cc2c1O[C@]1(C)CC[C@@H](O)C(C)(C)[C@H]1C2` showed a growth of 26.2%. Compound `Cc1nc(N2CCOCC2)sc1S(N)(=O)=O` has a growth of 102%. With `C#CCOc1ccc2ncnc(Nc3cccc(NC(=O)C=C)c3)c2c1` the growth was 80.7%. With `Cc1cccnc1NC(=S)Nc1ncccc1C` the growth was 99.2%. `S=C(Nc1ccc(-c2nc(N3CCOCC3)c3cccn3n2)cc1)Nc1cccnc1` gave a growth of 37.7%. `O=C(O)[C@@H]1c2ccccc2-c2ccccc2[C@H]1C(=O)O` showed a growth of 91.4%. `CN(C)C1CCN(Cc2ccc(NC(=O)c3cncc(C#Cc4cnc(N)c5ncccc45)c3)cc2C(F)(F)F)CC1` was tested, and the growth was 84.7%. `Cc1ccc(-c2nc(N3CCNCC3)c3oc(-c4ccccc4)nc3n2)cc1` gave a growth of 35.3%. `Cn1cc(-c2nonc2-c2c[nH]c3ccc(Br)cc23)c2cc(Br)ccc21` gave a growth of 39.9%. Compound `CC1=C(CCC(C)N(C)Cc2ccc(OCCCN3CCCC3)cc2)C(C)(C)CCC1` (stereo not given) has a growth of 64%. Compound `O=Nc1c(-c2c(O)[nH]c3ncccc23)[nH]c2ccccc12` has a growth of 69.7%. Work on `C=C(C)[C@@H]1CC[C@]2(C(=O)NCC#CCN3CCN(C)CC3)CC[C@]3(C)[C@H](CC[C@@H]4[C@@](C)(CCC#N)[C@H](C(=C)C)CC[C@]43C)[C@@H]12` yielded a growth of 75.7%. `COc1ccc(-c2nnc3n(C)c(=O)c4ccccc4n23)cc1N` gave a growth of 46.6%. `COc1cc(C(=O)n2nc(N3CCN(C)CC3)c3cc(N)ccc32)cc(OC)c1OC` showed a growth of 38.3%. In the case of `N=C(N)c1ccc(-c2ccc(-c3cc(Cl)cc(Cl)c3)o2)o1`, the growth is reported as -75.4% (active). For `Cc1ccc(CNc2ccc(Cl)cc2NCc2ccc(C)c(O)c2)cc1O`, the growth was 3.7% (active). `NC(=O)c1c(NC(=O)c2ccccc2)sc2c1CCC(=O)C2` was tested, and the growth was 5.93% (active). Compound `O=C(NNC(=O)c1ccc(-n2cc(-c3ccccc3)nn2)cc1)Nc1ccccc1` has a growth of 97.6%. `C[C@@H]1CCC[C@H]1CC(N)C(=O)O` (stereo not given in full) gave a growth of 97.2%. `CC(O)c1cnc(/C=C2\SC(=S)N(Cc3ccccc3)C2=O)s1` (stereo not given) showed a growth of 99.7%. Compound `CN1C(=O)/C(=C/c2ccc(C(=O)Nc3ncc(Cc4ccc(Cl)cc4)s3)cc2)SC1=S` has a growth of 65.7%. For `O=C1CC(N2C(=O)/C(=C/C(Cl)=C\c3ccc([N+](=O)[O-])cc3)SC2=S)C(=O)N1c1ccc(Cl)cc1` (stereo not given), the growth was 17.3%. `CCOC(=O)C1=C(NC)OCC1=O` showed a growth of 99.9%. For `CC1(c2ccccc2O)NN=C(/N=C/c2cccc([N+](=O)[O-])c2)N1C(Cc1c[nH]c2ccccc12)C(=O)O` (stereo not given), the growth was 80.3%. `Cc1cccc(Cl)c1NC(=O)c1ccc2nc(NC(=O)NCCN(C)C)sc2c1` was tested, and the growth was 103%.
